# Compounds with a hit are over-represented: about 4.8% of the library has one in this group of screens.
# IL-1B inflam inh: blocks inflammasome-driven IL-1 beta release | activity change, % at 57.5 µM | 4.7% of 360,000 active | AID 743279 | THP-1 LPS/ATP IL-1B secretion, AlphaLISA, 16 h; active compounds read low; in the data active = activity change below about -50%; inconclusive = mostly about -30% to -49%; also: % is scaled to controls: 0 for no effect and ±100 for the full control effect
#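 Secreted IL-1B measured by AlphaLISA bead assay after 16 h compound exposure of THP-1 cells; compounds (final up to 57.5 uM) added 1 h before LPS (250 ng/mL) and ATP (1.25 mM) stimulation; lower signal means less secretion.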
# S2 tox: cell viability loss in ATXN counter-screen | S2 cells (HEK-293 line with an ATXN2-luciferase reporter) viability, CellTiter-Fluor protease fluorescence, 24 h | AID 651635 | 0.49% of 400,000 active | Potency, µM (series often up to 56.7 µM), most hits filed as cytotoxic; also: potency is read from the fitted curve at half-maximal effect; nearly all actives have a fitted effect of over 40% in size
# USP2a block: inhibitors of human ubiquitin-specific protease USP2a; O75604; USP2 core, Ub-CHOP2 coupled fluorogenic reporter, 485/531; Potency, µM (doses to about 38.3 µM), for the others: top-dose activity change, negative = inhibition, usual class: inhibitors; 0.01% of 330,000 active;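 also: potency is read from the fitted curve at half-maximal effect; plate controls were DMSO wells for no effect and full inhibition by NEM control for full effect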
#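 Cell-free coupled assay: 10nM USP2 core preincubated 30min RT with compound in Tris-HCl pH 8.0/CaCl2/CHAPS buffer, then 25nM Ub-CHOP2 and 25nM reporter substrate; fluorescence (Ex 485/Em 531) read after 60min RT, normalized to NEM inhibition, concentration-response curves fitted.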
# ATXN2 expr inh: ATXN2 expression inhibition; HEK-293 ATXN2-luciferase reporter, luminescence, 24 h; AID 1745845; 0.72% of 360,000 active; Potency, µM (highest dose often 57 µM), for the others: top-dose activity change, negative = inhibition, actives largely listed as inhibitors; also: potency is read from the fitted curve at half-maximal effect; % is scaled to controls: 0 for no effect and ±100 for the full control effect; nearly all actives have a fitted effect of over 55% in size
#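 qHTS (up to 57 uM final) was run with 24 h compound exposure of reporter cells at 37 °C. Each well was multiplexed: SteadyGlo luminescence measured ATXN2-luciferase expression after a fluorogenic Gly-Phe-AFC viability readout (25 uM final).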
# USP1 inh: blocks the human USP1/UAF1 deubiquitinase complex | O94782 | recombinant USP1/UAF1, Ub-Rhodamine cleavage fluorescence | Potency, µM (series often up to 57.1 µM), for the others: top-dose activity change, negative = inhibition, usual class: inhibitors | 0.23% of 390,000 active; also: potency is read from the fitted curve at half-maximal effect; % is scaled to controls: 0 for no effect and ±100 for the full control effect; nearly all actives have a fitted effect of over 60% in size
# Target sequence (O94782 whole entry, looked up): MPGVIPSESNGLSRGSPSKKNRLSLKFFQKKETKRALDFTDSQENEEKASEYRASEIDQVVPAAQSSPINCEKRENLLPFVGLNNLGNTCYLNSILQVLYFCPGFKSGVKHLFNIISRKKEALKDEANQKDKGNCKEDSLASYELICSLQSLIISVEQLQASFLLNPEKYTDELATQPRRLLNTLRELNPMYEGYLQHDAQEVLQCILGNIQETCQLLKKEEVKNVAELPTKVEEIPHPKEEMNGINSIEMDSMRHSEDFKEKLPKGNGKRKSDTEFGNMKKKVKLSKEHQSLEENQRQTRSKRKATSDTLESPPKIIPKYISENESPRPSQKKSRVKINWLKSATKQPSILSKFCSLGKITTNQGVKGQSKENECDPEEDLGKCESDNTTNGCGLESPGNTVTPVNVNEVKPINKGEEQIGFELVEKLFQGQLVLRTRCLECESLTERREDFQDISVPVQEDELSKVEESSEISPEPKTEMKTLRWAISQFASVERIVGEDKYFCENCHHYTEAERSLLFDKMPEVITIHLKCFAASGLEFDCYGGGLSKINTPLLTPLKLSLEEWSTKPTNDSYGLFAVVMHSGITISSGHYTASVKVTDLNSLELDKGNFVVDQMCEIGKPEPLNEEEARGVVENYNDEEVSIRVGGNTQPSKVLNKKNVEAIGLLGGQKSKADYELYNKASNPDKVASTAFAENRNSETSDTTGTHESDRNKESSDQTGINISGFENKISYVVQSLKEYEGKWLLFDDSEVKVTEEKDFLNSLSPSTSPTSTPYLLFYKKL
#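 In this screen, compounds sit with the deubiquitinase complex (1nM) for 15 min at room temperature before Ub-Rho is added at 150nM final. Fluorescence rise is then followed for 6 reads every 60 seconds.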
# * hit, by the source's call; i = inactive; ? = inconclusive; . = no result shown. Unless noted, calls follow the shape of the dose curve; as a rule, active = well fitted curve in the direction sought with a large enough effect; inconclusive = small, poorly fitted or top-dose-only effect, or another doubt; inactive = no such curve, though single readings can be large; an effect the other way counts as inactive or inconclusive.
SMILES,IL-1B inflam inh,S2 tox,USP2a block,ATXN2 expr inh,USP1 inh
COc1cc(=O)n2c(c1C(=O)NCc1cccc(F)c1)CCN(Cc1cccnc1)CC2,.,i,.,.,.
Cc1c(CN2CCC(CO)(Cc3cccc(C(F)(F)F)c3)CC2)c2ccccc2n1C,-94*,.,1%,35µM*,-9%
COc1cc(/C=N/Nc2nc3ccccc3[nH]2)cc(OC)c1O,-99*,i,0%,-7%,-22%
COc1ccc(-c2csc(NC(=O)C3CC(=O)N(Cc4ccco4)C3)n2)cc1 (centres undefined),-61*,i,4%,-28%,-15%
CC12CCC(=O)N1C(C(=O)NCCN1C(=O)S/C(=C\c3ccc(F)cc3)C1=O)CS2 (centres undefined),-63*,i,-2%,3%,-24%
O=C(Nc1ccc(CN2CCCCC2)cc1)Nc1ccc(Br)cc1Cl,-85*,?,1%,14µM*,-6%
CC(C)CNC(=O)c1cc(-c2ccco2)on1,-20,i,-1%,-9%,-13%
CCn1c(SCC(=O)Nc2cccc(C)c2)nc2nc3c(cc2c1=O)COC(C)(C)C3,-83*,.,-1%,?,-7%
CN(C)c1nc(NC(C)(C)C)nc(SCC(=O)Nc2ccccc2)n1,-104*,.,-1%,-10%,-19%
Cc1c(Cl)cccc1NC(=O)C(=O)NCCc1csc(-c2cccc(F)c2)n1,.,i,.,-4%,-21%
O=C(NCCOc1ccccc1)c1cccc2c1C(=O)c1ccc(Cl)cc1S2(=O)=O,-81*,?,2%,?,-18%
COc1cc(/C=N/NC(=O)c2cc(-c3cccn3C)n[nH]2)cc(OC)c1OC,-85*,i,-1%,-9%,-7%
CCOC(=O)c1oc2ccc(CNCCO)c(Cl)c2c1C,?,i,1%,16%,-2%
COc1ccc(C)cc1NC(=O)C1CCN(C(=O)c2ccc(C(C)(C)C)cc2)CC1,-16,i,-7%,4%,-14%
Cc1cccc(NC(=O)Cn2c(=O)n(Cc3ccc4c(c3)OCO4)c(=O)c3ccccc32)c1,.,i,.,-1%,-13%
COc1cccc(CNC(=O)c2c(OC)cc(=O)n3c2CCN(C(=O)C2CC24CCCCC4)CC3)c1 (centres undefined),.,i,.,.,.
COc1cc(/C=N/NC(=O)c2ccccc2O)ccc1OCC(=O)Nc1ccccc1,14,?,-1%,11%,-26%
Cc1c(C(=O)NC2CCCC2)sc2ncnc(NCCN(C)C)c12,.,i,.,.,.
CC(C)(C)NC(=O)C1c2ccccc2OCC(=O)N1Cc1ccccc1 (centres undefined),-6,i,.,13%,.
Cc1c(C(=O)N(C)C2CCOC2)cnn1-c1ncc2c(n1)-c1ccccc1CCC2 (centres undefined),.,i,.,.,.
CCC(=O)N1CCCC(C(=O)Nc2nc3ccccc3[nH]2)CC1 (centres undefined),18,i,.,27%,.
COc1ccc(C(=O)N2C=Cc3ccccc3C2C#N)cc1 (centres undefined),9,i,.,.,?
Cc1ccc2c(c1)c1c(n2CC(O)Cn2nc(C)c(Br)c2C)C(=O)CCC1 (centres undefined),0,i,2%,-21%,-7%
CSCC(C)N1CCC(CO)(CCCc2ccccc2)CC1 (centres undefined),9,i,0%,?,3%
Cc1ccc(NC(=O)c2sc(Cl)nc2C)c(C)c1,-65*,i,1%,-1%,-7%
SMILES,IL-1B inflam inh,S2 tox,USP2a block,ATXN2 expr inh,USP1 inh
COC(=O)c1cccc(-n2c(C)cc(C=O)c2C)c1,14,i,4%,11%,-19%
Cc1ccc(O)c(C(=O)C=Cc2ccccc2)c1,-101*,i,.,1%,-16%
CCc1nn(CC(=O)N2CCC(C)CC2)c(=O)c2cc3occc3n12,.,i,.,9%,-18%
COc1ccc(C(=O)Nc2ccc(NC(=O)c3cccs3)cc2)cc1OC,.,i,.,15%,25µM*
CCC(=O)O[C@]1(C(=O)CO)CC[C@H]2[C@@H]3CCC4=CC(=O)CC[C@]4(C)[C@@H]3CC[C@@]21C,.,.,.,4%,.
O=C(/C=C/c1ccccc1)CCN1CCOCC1,-84*,?,.,?,-17%
C[C@H]1CN([C@@H](C)CO)C(=O)CCCn2nncc2CO[C@H]1CN(C)C(=O)Cc1ccccc1,-11,i,.,-2%,6%
O=C(O)C1=NC(C(=O)O)CC(C=CN2c3cc(O)c(OC4OC(CO)C(O)C(O)C4O)cc3CC2C(=O)O)=C1 (centres undefined),.,.,.,8%,.
COC(=O)N/N=C/c1ccc([N+](=O)[O-])s1,-17,i,3%,-28%,-5%
COc1cccc(/C=C/C(=O)c2ccc3c(c2)OCO3)c1OC,-20,i,0%,39%,-15%
CCCCCCCCN1C(=O)[C@H](CC(=O)N2CCN(C(=O)C3CC3)CC2)C[C@@]2(C(=O)OC)CCCCC=C12,-51*,?,.,?,.
O=C(CC(O)(CC(=O)OCc1ccccc1)C(=O)OCc1ccccc1)OCc1ccccc1,-55*,i,.,-15%,?
COc1ccc(CCN(C)c2ncnc3sccc23)cc1OC,-53*,?,5%,-10%,-18%
S=C(Nc1cccc(Cl)c1)N(CCCN1CCCC1)Cc1cccn1Cc1ccc(Cl)cc1,-101*,28µM*,0%,32µM*,-13%
Cc1cc2ccccn2c1C(=O)c1ccc([N+](=O)[O-])cc1[N+](=O)[O-],-14,i,2%,-18%,-10%
Fc1ccc(-c2nc(-c3cccs3)[nH]c2-c2ccc(F)cc2)cc1,-63*,?,1%,-4%,-24%
COc1cccc(C(=O)Nc2nnc(-c3cccs3)o2)c1,-3,28µM*,-3%,?,-14%
